Our source for the max response, outcome and Potency values is PubChem BioAssay (NCATS).

One experiment concerns CRL-7250. In words: Cytotoxic Profiling of Annotated Libraries Using Quantitative High-Throughput Screening (AID 1296008). For max response: % is set by controls: 0 for no effect and ±100 for the full control effect. As to conditions: Five cell lines viability, CellTiter-Glo ATP luminescence, 48-72 h; max response: hits give low values. The method in brief: (§1)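 Cytotoxicity was measured as CellTiter-Glo ATP luminescence, read after 10 min at room temperature. Compound treatment of the cells lasted 48 or 72 hr at 37 degrees Celsius in a qHTS format.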

The test system of experiment [1] is HaCat. The description is as above. As to conditions: Five cell lines viability, CellTiter-Glo ATP luminescence, 48-72 h; max response: hits give low values. The method in brief:
as §1
Background: ATP-based viability assays read luminescence as a measure of living cells.

The subject of a further experiment is KB-3-1. The description is as above. Conditions: Five cell lines viability, CellTiter-Glo ATP luminescence, 48-72 h; max response: hits give low values. The method in brief:
as §1

The test system of a further experiment is NIH3T3. Described as above. Conditions: Five cell lines viability, CellTiter-Glo ATP luminescence, 48-72 h; max response: hits give low values. The method in brief:
as §1

The subject of a further experiment is HEK293. The experiment is described as above. As to conditions: Five cell lines viability, CellTiter-Glo ATP luminescence, 48-72 h; max response: hits give low values. Put shortly: as §1
Experiment [2] deals with HACAT. In words: qHTS assay to identify novel small-molecules to repurpose for Merkel cell carcinoma treatment (AID 1296009). As to conditions: MCC and control cell lines, CellTiter-Glo viability, 72 h; at 44.8 µM (top of the series) unless noted. The method in brief:
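Cell viability measured by CellTiter-Glo following 72 hr compound treatment at 37 degree celsius, with NPC and MIPE libraries tested in 8- and 11-point concentration series.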
In general terms: Quantitative high-throughput screening tests each substance at several concentrations.

The next experiment relates to HB3. In words: qHTS profiling for inhibitors of Plasmodium falciparum proliferation (AID 504749). Note: potency is the fitted concentration of half-maximal effect. As to conditions: P. falciparum in erythrocytes, SYBR Green DNA, 72 h; series mostly up to 28.7 µM. The method in brief: (§2)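 In a 72 h erythrocytic culture (37 C, humidified, 5% CO2) at 2.5% hematocrit and 0.3% starting parasitemia, compounds were tested; SYBR Green I in detergent lysis buffer stained parasite DNA overnight.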

The subject of another experiment is ICS. Described as above. Conditions: P. falciparum in erythrocytes, SYBR Green DNA, 72 h; series mostly up to 28.7 µM. Put shortly:
as §2

The subject of the next experiment is N140. The experiment is described as above. As to conditions: P. falciparum in erythrocytes, SYBR Green DNA, 72 h; series mostly up to 28.7 µM. Put shortly:
as §2

For another experiment, the system named is P93_24. The experiment is described as above. Conditions: P. falciparum in erythrocytes, SYBR Green DNA, 72 h; series mostly up to 28.7 µM. The method in brief:
as §2

Another experiment has as its system P94_40. The experiment is described as above. As to conditions: P. falciparum in erythrocytes, SYBR Green DNA, 72 h; series mostly up to 28.7 µM. Put shortly:
as §2

A further experiment has as its system PAD. The experiment is described as above. As to conditions: P. falciparum in erythrocytes, SYBR Green DNA, 72 h; series mostly up to 28.7 µM. Put shortly: as §2
A further experiment relates to PC15. Described as above. As to conditions: P. falciparum in erythrocytes, SYBR Green DNA, 72 h; series mostly up to 28.7 µM. Put shortly: as §2
The subject of a further experiment is PC26. The experiment is described as above. Conditions: P. falciparum in erythrocytes, SYBR Green DNA, 72 h; series mostly up to 28.7 µM. The method in brief:
as §2

A further experiment has as its system PC49. The experiment is described as above. As to conditions: P. falciparum in erythrocytes, SYBR Green DNA, 72 h; series mostly up to 28.7 µM. The method in brief: as §2
For a further experiment, the system named is SC27B. Described as above. As to conditions: P. falciparum in erythrocytes, SYBR Green DNA, 72 h; series mostly up to 28.7 µM. Put shortly:
as §2

Another experiment has as its system TAB109. The experiment is described as above. As to conditions: P. falciparum in erythrocytes, SYBR Green DNA, 72 h; series mostly up to 28.7 µM. Put shortly: as §2
Another experiment has as its system TAB165. The experiment is described as above. Conditions: P. falciparum in erythrocytes, SYBR Green DNA, 72 h; series mostly up to 28.7 µM. Put shortly: as §2
The test system of another experiment is JCK. The description is as above. As to conditions: P. falciparum in erythrocytes, SYBR Green DNA, 72 h; series mostly up to 28.7 µM. The method in brief: as §2
The next experiment concerns TAB113. Described as above. As to conditions: P. falciparum in erythrocytes, SYBR Green DNA, 72 h; series mostly up to 28.7 µM. Put shortly: as §2

The structures appear in SMILES notation. Records with an inconclusive call do not appear. A number with no mark means an inactive call. Activity calls are given as the source filed them. Calls come from the whole dose curve; as a rule, active = well fitted inhibition curve with a large enough effect; inconclusive = small, poorly fitted or top-dose-only effect; inactive = flat fitted curve, though single readings scatter.
Note: nearly all actives have a fitted effect of over 60% in size.

In the case of `c1ccc(C(O[C@H]2CCCN(CCc3ccc4c(c3)OCO4)C2)c2ccccc2)cc1`, the max response in the experiment with CRL-7250 is -1.12%; in the experiment with HaCat [1], 0.583%; in the experiment on KB-3-1, -8.06%; in the experiment with NIH3T3, -0.771%.
On to `O=C1NC(=O)/C(=C/c2ccc3c(c2)OC(F)(F)O3)S1`, for which the max response is 4.23% with CRL-7250, -3.64% in the experiment with HaCat [1] and -4.12% in the experiment on NIH3T3.
With `CCNC(=O)NCCCOc1cccc(CN2CCCCC2)c1`, the max response in the experiment on CRL-7250 was -12.2%; in the experiment with HEK293 it was -59.3%. The result with NIH3T3 was inactive.
As for `Cc1ccc(Cl)c(OCC(O)CNC(C)(C)C)c1` (stereo not given), the compound was classed as inactive in the experiment with CRL-7250. The max response in the experiment with HaCat [1] is 2.84%; with NIH3T3 it was 1.79%.
Take `NCC(=O)O`: the max response in the experiment with HaCat [1] was -52.5%; with NIH3T3, -6.02%.
For `O=C1OC2(c3ccccc31)c1cc(I)c(O)c(I)c1Oc1c2cc(I)c(O)c1I`, the outcome in the experiment with HaCat [1] and in the experiment on HACAT [2] was inactive. Moreover, in the experiment on NIH3T3, the max response was -20.5%.
Turning to `CC(NCCC(c1ccccc1)c1ccccc1)c1ccccc1` (stereo not given), the Potency in the experiment with HB3 was 10 µM (active); with ICS, 2.24 µM (active); in the experiment with N140, 11.2 µM (active); with P93_24, 12.6 µM (active); with P94_40, 11.2 µM (active); in the experiment with PAD, 12.6 µM (active). Further, the Potency is 11.2 µM (active) with PC15; 8.49 µM (active) with PC26; 5.01 µM (active) in the experiment on PC49; 11.2 µM (active) in the experiment with SC27B; 12.6 µM (active) with TAB109; 11.2 µM (active) with TAB165.
Turning to `CC(C)(c1ccc(O)cc1)c1ccc(O)cc1`, the max response in the experiment with HaCat [1] was -13.2%; in the experiment with KB-3-1, -17.4%.
In the case of `CCC(C(=O)OCCN1CCOC(c2ccccc2)C1C)c1ccccc1` (stereo not given), the compound was called inactive in the experiment on HaCat [1] and in the experiment on HACAT [2]. Moreover, the max response in the experiment with NIH3T3 was -22.2%.
With `Nc1ncnc2nc[nH]c12`, the Potency entry in the experiment on HB3, in the experiment on ICS, in the experiment with JCK, in the experiment on N140, in the experiment on P93_24 and with P94_40 was “inactive” each time. Further, the Potency entry in the experiment with PAD, in the experiment on PC15, with PC26, in the experiment on PC49, in the experiment on SC27B and in the experiment with TAB109 was “inactive” in each case. Also, the Potency result with TAB113 and in the experiment with TAB165 was “inactive” in each case. Besides, the result with HACAT [2] was inactive.
